High-throughput results as filed in PubChem.
An excerpt weighted towards active compounds, which were near 6.5% of everything screened.
Vaccinia mCherry = inhibitors of vaccinia virus infection (mCherry reporter signal); Vaccinia virus mCherry reporter infection, fluorescence; Potency, µM (doses to about 36.5 µM), for the others: top-dose activity change, negative = inhibition, hits mostly inhibitors; 310,000 tested, 0.63% active; AID 720579; calls by dose curve; tested in A549 cells; note: potency is the fitted concentration of half-maximal effect; nearly all actives have a fitted effect of over 35% in size
LASV entry inh = Lassa virus entry inhibition | 300,000 tested, 1.2% active | Lassa virus pseudotype entry inhibition, cell reporter | Potency, µM (series often up to 37.9 µM), for the others: at the highest dose activity change, negative = inhibition, actives largely listed as inhibitors; calls by dose curve; tested in HEK293 cells; note: potency is the fitted concentration of half-maximal effect; nearly all actives have a fitted effect of over 50% in size
FMDV antiviral = antivirals against foot and mouth disease virus | FMDV antiviral cell-based qHTS | Potency, µM (doses to about 57.9 µM), for the others: top-dose activity change, negative = inhibition, hits mostly inhibitors | 410,000 tested, 1.2% active | AID 1159524; calls by dose curve; tested in HEK293T cells; note: read-out not given here; potency is the fitted concentration of half-maximal effect; nearly all actives have a fitted effect of over 45% in size
Marburg entry inh = blocks Marburg virus binding to or entry into cells | AID 540276 | Potency, µM (top dose mostly 37.8 µM), inactives show at the top dose activity change, negative = inhibition, usual class: inhibitors | Marburg virus pseudotyped entry inhibition, cell reporter | 300,000 tested, 1.8% active; calls by dose curve; tested in HEK293 cells; note: potency is the fitted concentration of half-maximal effect
HCMV antiviral = inhibitors of human cytomegalovirus; HFF cells, HCMV-luciferase reporter, 72 h; active compounds read low; activity change, negative = inhibition, % at 57.5 µM; 410,000 tested, 4.5% active; AID 1259415; in the data active = activity change below about -60%; inconclusive = no clear call, values can overlap the other calls; inactive = above about -39%
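Cell-based, HFFs, 1000 cells/well, 16 h 37C; cpds in DMSO + HCMV-luc, MOI 1 PFU/cell; 72 h 37C; OneGlo luminescence after 5 min RT; norm. to buffer vs Salinomycin 10uM.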
VACV Venus inh = vaccinia inhibition (Venus reporter); Vaccinia virus Venus reporter expression, fluorescence; Potency, µM (doses to about 36.5 µM), without a hit: at the highest dose activity change, negative = inhibition, hits mostly inhibitors; 330,000 tested, 0.46% active; calls by dose curve; tested in A549 cells; note: potency is the fitted concentration of half-maximal effect; nearly all actives have a fitted effect of over 30% in size
* marks the source's active call; other numbers are inactive results; i = inactive; u = inconclusive; x = no result given; + = active, no number; [ ] = another dose, or the depositor's remark. % is set by controls: 0 for no effect and ±100 for the full control effect.

SMILES	Vaccinia mCherry	LASV entry inh	FMDV antiviral	Marburg entry inh	HCMV antiviral	VACV Venus inh
CCOc1ccc(NC(=O)c2nnn(-c3ccc(F)c(Cl)c3)c2C)cc1	-11%	10%[46.1 µM]	1%	2%[46.1 µM]	-10	0%
Cc1cccc(CC(=O)N[C@@H](Cc2ccccc2)C(O)c2nc3ccccc3[nH]2)c1 (stereo partly specified)	x	x	x	x	-9	x
O=C(O)CN1C(=O)/C(=C\c2cccc(OCc3ccccc3F)c2)SC1=S	-4%	7%	21%	27%[46.1 µM]	-76*	2%
Cc1csc(CNc2ncnc3ccc(-c4ccc5c(c4)OCCO5)cc23)c1	x	x	-21%	x	8	x
Cc1cccc(C)c1Cn1c(C)c(C(=O)NCc2ccccc2C(F)(F)F)sc1=O	9%	x	-19%	x	u	2%
OC(CNCCc1ccc(C(F)(F)F)cc1)COc1cccc2ccccc12 (stereo unspecified)	x	u	u	u	-12	x
CN(CCO)C(=O)c1cn(C2CCCN(Cc3cccc4ccccc34)C2)nn1 (stereo unspecified)	-6%	x	-6%	x	x	-6%
Cc1ccccc1C(=O)c1cccn1CC(=O)NCCCN1CCCCC1	-2%	-9%[46.1 µM]	-6%	-30%[46.1 µM]	-11	-13%
Cc1ccc(C)c(N2CCN(C(=O)C3CCN(Cc4nc(-c5cccc(Cl)c5)oc4C)CC3)CC2)c1	u	-2%[46.1 µM]	20µM*	u	13	u
COC(=O)C1=NNC(C(=O)c2ccco2)C1c1ccc(OC)cc1 (stereo unspecified)	x	x	0%	x	-64*	x
CSc1nc(SCCN(C)C)c2c3c(sc2n1)COC(C)(C)C3	i	u	-6%	u	7	-7%
Cc1cc(C)cc(C(=O)C[n+]2cccc(Br)c2)c1	i	x	x	x	x	-14%
CC(C)C[C@H](NC(=O)c1nc[nH]c1C(=O)N1CCN(C(=O)OC(C)(C)C)CC1)C(=O)OC(C)(C)C	u	x	-16%	x	-96*	-9%
Cc1cc(C(=O)CN2C(=O)NC3(CCCc4sccc43)C2=O)c(C)n1-c1ccc(Cl)cc1 (stereo unspecified)	i	u	7%	u	-62*	-16%
CC(=O)NCCNC(=O)CCCn1c(=O)[nH]c2ccsc2c1=O	-3%	16%[46.1 µM]	3%	2%[46.1 µM]	1	-2%
CC1CCc2sc(C(=O)N(C)CC(=O)Nc3ccc(N4CCOCC4)cc3)cc2C1 (stereo unspecified)	-17%	-6%	-9%	-3%	-68*	-10%
Cc1c(C(=O)Nc2ccccc2)c2ccc(C(F)(F)F)cc2n1O	-7%[7.34 µM]	-10%	u	u	-95*	-4%[7.34 µM]
O=C(N/N=C\c1cc(Br)cs1)c1ccncc1	x	x	21%	x	-5	x
COc1ccccc1CNC(=O)c1sc2nc3n(c(=O)c2c1C)CCC3	-6%	9%[46.1 µM]	0%	x	4	1%
CCCNC(=O)OC[C@@H]1O[C@H](CCO/N=C\c2ccc(C(=O)N3[C@H](c4ccc(C)cc4)[C@@H](C)CC[C@H]3C(=O)OC)cc2)C=C[C@@H]1Oc1ccc(OC)cc1	x	x	x	-28%[14.2 µM]	x	x
COc1ccccc1/C=C1\C=Cc2ccccc21	19%	x	x	x	x	-6%
c1ccc2c(c1)[nH]c1c(N3CCSCC3)ncnc12	x	6%	22µM*	-11%	-32	x
Cc1ccc(Sc2nnc(Cc3ccccc3)c3ccccc23)cc1	x	0%	u	u	-88*	x
CC(C)(C)c1ccc(OCC(O)CN2CCc3ccccc3C2)cc1 (stereo unspecified)	x	x	-15%	x	-63*	x
Cn1cccc1/C=N/n1c(-c2ccc(C(C)(C)C)cc2)n[nH]c1=S	x	10µM*	-20%	u	u	-12%
SMILES	Vaccinia mCherry	LASV entry inh	FMDV antiviral	Marburg entry inh	HCMV antiviral	VACV Venus inh
CS(=O)(=O)N1CCC(C(=O)NCCc2ccccc2)CC1	-13%	8%	x	24%	15	-11%
Cc1sc(NC(=S)NC(=O)c2ccccc2)c(C#N)c1C	x	0%	62%	u	3	x
COc1ccc(C)cc1NC(=O)c1ccccc1NS(=O)(=O)c1ccc(Cl)s1	x	x	-25%	x	-61*	x
CCCn1c2c(c(=N)c3c1CCC3)CCCC2	-20%	u	u	u	-97*	-22%
COc1ccc(Cc2c(C)nc(N)nc2Cl)cc1	x	x	u	x	-3	x
COc1cc(/C=C/C(=O)OCC(=O)c2c(N)n(C)c(=O)n(C)c2=O)ccc1OCC#N	-17%	u	-15%	6.3µM*	20	-24%
Cc1cc(C(C)(C)C)cc(CN2CCN(S(=O)(=O)c3cccs3)CC2)c1O	-14%	x	u	x	-77*	-28%
CCOC(=O)/C(=C\c1ccccc1)C(=O)CCN1CCOCC1	i	-4%[46.1 µM]	18µM*	12%	24	-7%
COc1ccc(OC)c2sc(N3CCCCC3)nc12	x	-18%	72%	-16%	8	x
O=C(CCCN1C(=O)c2cccnc2Oc2ccc(Cl)cc21)NCc1ccccc1F	-13%	-1%[46.1 µM]	3%	x	0	-6%
C=Cc1ncc(OC)c2c1[nH]c1ccccc12	u	x	16µM*	x	x	u
CC(NNC(=S)N1CCCCCC1)c1ccc2ccccc2n1 (stereo unspecified)	5.6µM*	x	57%	x	-94*	-25%
COc1ccc2cc3c(N)nn(C(=O)c4ccc(OC)c(OC)c4)c3nc2c1	0%	19%[46.1 µM]	-13%	-12%[46.1 µM]	-38	-9%
COc1cc(-c2cnc3c(NC=O)cc(-c4ccc(C)cc4)cn23)cc(OC)c1OC	u	x	0%	x	-76*	u
Cc1cc(OCc2nc(N)nc(N)c2-c2ccc(Cl)c(Cl)c2)ccc1[N+](=O)[O-]	0.89µM*	1µM*	25µM*	u	-100*	1µM*
CC1CCN(C(=O)CSc2nc(-c3ccc(C(C)C)cc3)no2)CC1	-11%	17%[46.1 µM]	19%	x	7	-10%
Cc1ccc(/C=C2\C(=O)NC(=O)N(CCc3ccc(F)cc3)C2=O)o1	x	x	22µM*	1%	27	x
CCSc1ncc(Cl)c(C(=O)Nc2ccc(S(=O)(=O)N(C)c3ccccc3)cc2)n1	-18%	u	-5%	-19%[46.1 µM]	-22	-10%
C=CCCN(Cc1ccc(C)cc1)S(=O)(=O)C=C	x	0%[46.1 µM]	x	x	x	x
Nc1n[nH]c(-c2ccccc2[N+](=O)[O-])n1	-11%	18%	-3%	u	-96*	6%
CCOc1ccc(NC(=O)CSc2nc(=O)[nH]c3c2CCC3)cc1	-3%[7.34 µM]	u	-15%	x	-27	-7%[7.34 µM]
COc1ccc(NCc2cc3cc4c(cc3n(CC(=O)Nc3cc(C)ccc3C)c2=O)OCCO4)cc1	u	5%[46.1 µM]	-21%	x	-73*	-26%
